A selection: hits, their analogues and other compounds. The true share with any hit is near 3%.
TSG101-PTAP inh = blocks PTAP/TSG101 interaction to inhibit HIV-1 budding | Potency, µM (series often up to 115 µM), hits mostly inhibitors | 340,000 tested, under 10 active | Fluorescence polarization, FITC-PTAP peptide / Tsg101 binding; active = well fitted inhibition curve with a large enough effect in the main read-out, with a control signal flat, not every such curve was filed as active; inconclusive = small, poorly fitted or top-dose-only effect, or effect the other way, or a change in a side signal; inactive = no such curve, though single readings can be large or run the other way
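FP read-out: FITC-PTAP peptide, 50 nM final, binding Tsg101 binding domain, 10 uM final; 20 min, r.t.; 10 mM HEPES pH 7.5, 0.15 M NaCl, 0.01% Tween 20, 3 mM EDTA, 0.1 mM TCEP.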
PLK1 PBD block = PLK1 (human) polo-box domain binding inhibition | 360,000 compounds, 2.8% hits | Plk1 PBD binding of FITC phosphopeptide, fluorescence polarization | P53350 | Potency, µM, hits mostly inhibitors | AID 720504; also: series mostly up to about 57 µM; nearly all actives have a fitted effect of over 65% in size
GCN5L2 inh = blocks human GCN5L2 histone acetyltransferase; Q92830; GCN5L2 HAT assay, ThioGlo1 CoA-SH fluorescence; Potency, µM (titrated, usually from 58.9 µM), hits mostly inhibitors; 390,000 compounds, 0.21% hits
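Titration-based screen in which CoA formation is detected via maleimide probe ThioGlo1 (50uM) turning fluorescent on thiol reaction; substrates H3(1-25) 75uM and acetyl-CoA 70uM, GCN5L2 20nM, 20 min incubation at room temperature.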
USP1 inh = USP1/UAF1 (human) deubiquitinase inhibition; 390,000 compounds, 0.23% hits; Potency, µM (top dose mostly 57.1 µM), hits mostly inhibitors; recombinant USP1/UAF1, Ub-Rhodamine cleavage fluorescence; also: nearly all actives have a fitted effect of over 60% in size
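High-throughput fluorogenic screen: 1nM USP1/UAF1 complex, Ub-Rho substrate 150nM final, 50mM HEPES pH 7.8 with 0.5mM EDTA, 0.1 mg/ml BSA, 1mM TCEP and 0.01% Tween-20.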
VDR inh = blocks the human vitamin D receptor; VDR-SRC2-3 peptide fluorescence polarization, 2 h; Potency, µM, usual class: inhibitors; 400,000 compounds, 0.93% hits
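The screen uses fluorescence polarization to detect compounds that interfere with recruitment of the SRC2-3 coactivator peptide to VDR; plates are read after 2 h at room temperature.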
Numbers stand for hits. Unless noted, calls follow the shape of the dose curve; as a rule, active = well fitted curve in the direction sought with a large enough effect; inconclusive = small, poorly fitted or top-dose-only effect, or another doubt; inactive = no such curve, though single readings can be large; an effect the other way counts as inactive or inconclusive.

What do the screens show for `O=c1c(-c2cc(F)cc(F)c2)nc2cncnc2n1Cc1ccc(F)cc1`?
GCN5L2 inh: inactive; VDR inh: inactive

What do the screens show for `COCCn1c2nc(=O)n(-c3ccccc3)c(=O)c-2nc2ccccc21`?
PLK1 PBD block: 3.8µM; USP1 inh: 28µM

How did CC1=Nc2ccccc2/C1=C/c1sc(=S)n(-c2cccc(C(=O)O)c2)c1O do in these assays?
TSG101-PTAP inh: inconclusive; PLK1 PBD block: inactive; GCN5L2 inh: inactive; USP1 inh: 28µM; VDR inh: inactive

Results for CC(=O)N1c2ccc(S(=O)(=O)N3CCCCCC3)cc2CC1C(=O)NC(C)C (stereo unspecified) ?
GCN5L2 inh: inactive; USP1 inh: inactive; VDR inh: inactive

What do the screens show for `O=c1c2ccccc2nnn1CSc1nnc(C2COc3ccccc3O2)n1-c1ccccc1` (stereo unspecified)?
TSG101-PTAP inh: inactive; PLK1 PBD block: inactive; GCN5L2 inh: inactive; USP1 inh: inactive; VDR inh: inactive

How did Cc1cc(C)n(-c2ccc(C(F)(F)F)cc2[N+](=O)[O-])n1 do in these assays?
TSG101-PTAP inh: inactive; PLK1 PBD block: inactive; GCN5L2 inh: inactive; USP1 inh: inconclusive; VDR inh: inactive

What do the screens show for `Cc1ccc([C@@H]2C3COCC=C3C(C#N)=C(N)C2(C#N)C#N)o1` (stereo partly specified)?
TSG101-PTAP inh: inactive; PLK1 PBD block: inactive; GCN5L2 inh: inactive; USP1 inh: 31.6µM; VDR inh: inconclusive

Results for CCC(CC)C1=NN2C(=N)/C(=C/c3ccc(OC(=O)c4ccco4)cc3)C(=O)N=C2S1 ?
TSG101-PTAP inh: inactive; PLK1 PBD block: 29.9µM; GCN5L2 inh: inactive; USP1 inh: inactive; VDR inh: inactive

What do the screens show for `CC(C)(C)c1csc(NC(=O)CSc2nc3ccccc3c(=O)[nH]2)n1`?
TSG101-PTAP inh: inactive; PLK1 PBD block: inconclusive; GCN5L2 inh: inactive; USP1 inh: inactive; VDR inh: inactive

How did COc1ccc(C2/C=C\CC(NC(=O)OCC3c4ccccc4-c4ccccc43)CC(=O)N2Cc2ccccc2F)cc1 (stereo unspecified) do in these assays?
TSG101-PTAP inh: inactive; PLK1 PBD block: 30µM; GCN5L2 inh: inactive; USP1 inh: inactive; VDR inh: inconclusive

Results for COc1cccc(C2=NOC(C(=O)NCc3ccccc3)C2)c1 (stereo unspecified) ?
TSG101-PTAP inh: inactive; PLK1 PBD block: inactive; GCN5L2 inh: inactive; USP1 inh: inactive; VDR inh: inactive

Results for CC(C)C(=O)Nc1ccc(NC(=O)c2ccc3c(c2)OCO3)cc1 ?
TSG101-PTAP inh: inactive; PLK1 PBD block: inactive; GCN5L2 inh: inactive; USP1 inh: inactive; VDR inh: inactive

What do the screens show for `Cc1cc(C)cc(OC2CCCCC2NS(=O)(=O)c2ccccc2)c1` (stereo unspecified)?
TSG101-PTAP inh: inactive; PLK1 PBD block: inactive; GCN5L2 inh: inactive; USP1 inh: inactive; VDR inh: inactive

Results for CCc1ccc2[nH]c(=O)c(CN(Cc3cccs3)Cc3nnnn3Cc3ccccc3)cc2c1 ?
VDR inh: inactive

What do the screens show for `N#Cc1cc2c(nc1SCc1cccnc1)CCC2`?
TSG101-PTAP inh: inactive; PLK1 PBD block: inactive; GCN5L2 inh: inactive; USP1 inh: inactive; VDR inh: inactive

Results for Cc1cc(C)n2nc(CC#N)c(C#N)c2n1 ?
TSG101-PTAP inh: inactive; PLK1 PBD block: inconclusive; GCN5L2 inh: inactive; USP1 inh: inactive; VDR inh: inactive

Results for CCN1C(=O)N[C@@H](CCc2ccccc2)C(C(C)=O)=C1C ?
TSG101-PTAP inh: inactive; PLK1 PBD block: 27µM; USP1 inh: inactive; VDR inh: inconclusive

How did C/C(=N\Nc1ccc(Cl)c(C(=O)O)c1)c1cccc2ccccc12 do in these assays?
TSG101-PTAP inh: inactive; PLK1 PBD block: 27µM; GCN5L2 inh: inactive; USP1 inh: inactive; VDR inh: inconclusive

What do the screens show for `COc1ccc2cc(CNc3ccccc3)c(=O)n(CC(=O)Nc3ccc(C)cc3C)c2c1`?
GCN5L2 inh: inactive; USP1 inh: inactive; VDR inh: inactive

What do the screens show for `O=C(O)c1cccc2c1-c1ccccc1/C2=N\Nc1ccccc1`?
TSG101-PTAP inh: inactive; PLK1 PBD block: 38µM; GCN5L2 inh: inactive; USP1 inh: inconclusive; VDR inh: inactive

How did Cc1cc(OCC(=O)NCCO)ccc1Cl do in these assays?
TSG101-PTAP inh: inactive; PLK1 PBD block: inactive; GCN5L2 inh: inactive; USP1 inh: inactive; VDR inh: inactive

Results for COc1cc(C)ccc1OCc1cc(C(=O)N2CCN(C)C[C@@H]2c2ccccc2)no1 ?
TSG101-PTAP inh: inactive; PLK1 PBD block: inactive; GCN5L2 inh: inactive; USP1 inh: inactive; VDR inh: inactive

Bioassay records from PubChem BioAssay.
